From PubChem BioAssay
Hits are enriched below; roughly 3.9% of the tested compounds scored in any of these assays.
HIF-2a block: HIF-2a inhibition. 360,000 compounds, 0.72% hits. 786-0 RCC cells HIF-2a reporter, luciferase luminescence, overnight. inhibition, % at 18.8 µM;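 active = inhibition of the luminescence signal of 40% or more relative to plate controls, in a single-dose primary screen at 18.75 µM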
CF NFkB block: cystic fibrosis NF-kB activation inhibition; 360,000 compounds, 0.86% hits; inhibition, % at 5 µM; KKLEB NF-kB-GFP reporter, PAF-induced, GFP fluorescence overnight;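 active = at least 50% inhibition at 5 µM, scaled per plate between neutral and stimulator controls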;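 also: PAF is a Pseudomonas aeruginosa culture filtrate used as stimulus; plate controls were PAF-stimulated DMSO wells for no effect and unstimulated DMSO wells for full effect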
KKLEB cytotox: counter-screen for CF NF-kB inhibitors: cytotoxicity; activity change (cytotoxicity), % at 5 µM; AID 602141; KKLEB CF airway cells viability, ATPlite luminescence, overnight; stronger effect = lower value; cells stimulated with P. aeruginosa culture filtrate; 360,000 compounds, 0.36% hits;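 active = corrected activity change at or below -50% at 5 µM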
TWEAK-Fn14 inh: TWEAK-Fn14 signaling inhibition. TWEAK-stimulated Fn14 reporter cells, luciferase luminescence, 8 h. inhibition, % at 10 µM. 360,000 compounds, 2% hits. AID 1159606; in the data active = inhibition above about 50%
TROY signal inh: inhibitors of TROY-dependent NF-kB signaling; 360,000 compounds, 0.98% hits; inhibition, % at 10 µM; Q293 LMP1-TROYcd NF-kB luciferase reporter, 4 h;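 active = compounds whose plate-normalised and pattern-corrected inhibition of the luciferase reporter signal at the single screening dose is 50% or more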
Peg3 promoter: inhibitors of Peg3 promoter | HeLa PEG-Prom luciferase reporter, luminescence, overnight | inhibition, % at 20 µM | 360,000 compounds, 1.7% hits;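 active = inhibition of at least 50% at 20 µM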
An asterisk follows results filed as active; · = not tested or not shown.

SMILES	HIF-2a block	CF NFkB block	KKLEB cytotox	TWEAK-Fn14 inh	TROY signal inh	Peg3 promoter
Nc1[nH]n(-c2ccccc2)c(=O)c1N=Nc1ccc2c(c1)OCCO2	-140	-28	-9	68*	51*	-178
Cc1cc2nc(-c3ccc[nH]c3=O)n(Cc3ccc(F)cc3)c2cc1C	-60	-8	9	-9	-32	-22
O=C(CCS(=O)(=O)c1ccc(Br)s1)NCc1ccccc1	2	-4	-5	-18	2	-4
CCOc1ccc(-c2[nH]ncc2-c2ccc(OC)c(OC)c2)c(O)c1	28	27	-3	29	29	41
C#CCOCCOCCOCCNc1nc(N2CCN(C(=O)[C@H]([C@@H](C)CC)n3cc(CCCCN)nn3)CC2)nc(N2CCN(C(=O)[C@H](C)n3cc(CCC(=O)O)nn3)CC2)n1	4	-1	7	-11	-17	-7
CCN(CCNCC(O)COc1ccccc1C(C)C)c1cccc(C)c1 (configuration not stated)	7	20	-5	-3	3	93*
CCCN1CN(CCc2ccccc2)CNC1=S	9	4	1	104*	-11	22
CCCCn1nnc(NC(=O)Cc2ccc(Cl)cc2)n1	-5	-1	0	74*	·	5
c1ccc(-c2ncc3c(ccc4ccccc43)n2)cc1	-35	-15	-54*	84*	51*	-81
CCc1ccc(NC(=O)c2ccc(F)c(S(=O)(=O)NCC3COc4ccccc4O3)c2)cc1 (configuration not stated)	-72	12	3	62*	44	4
Cn1nc([N+](=O)[O-])c(C(C#N)c2ccccn2)c(Cl)c1=O (configuration not stated)	22	4	-13	-10	-7	30
CCOC(=O)c1cc([N+](=O)[O-])c([N+](=O)[O-])cc1NC(C)=O	23	60*	-21	49	6	109*
O=C1CCCN1Cc1ncnn1-c1ccccc1	10	-9	14	65*	·	0
Cc1nn(CCc2nn[nH]n2)c2nc(-c3ccc(Br)cc3)cc(C(F)(F)F)c12	24	12	-5	32	53*	47
N/C(=N\OC(=O)Cc1ccc(-c2ccccc2)cc1)c1ccccn1	-40	4	5	70*	70*	-151
COc1ccc2ccccc2c1/C=N/NC(=O)c1nnn(-c2nonc2N)c1C(C)C	-9	-1	2	15	11	19
Cc1cccc(N2C(=O)Cc3ccccc3C2=O)c1	25	-3	5	3	4	1
Cc1noc2ncnc(Oc3cc(Cl)ccc3Cl)c12	14	-27	-7	24	-3	94*
CCC(Oc1ccccc1)C(=O)Nc1nc2ccccc2[nH]1 (configuration not stated)	-106	0	-6	6	-29	-99
O=C(CCN1C(=O)/C(=C\c2ccccc2F)SC1=S)N1CCCCC1	8	96*	0	16	-13	104*
COc1ccc(/C=C2\CCc3ccccc3C2=O)cc1O	-133	23	-25	74*	31	-211
CCCc1[nH]n(-c2nc3ccccc3s2)c(=O)c1C=NCCCOC	-38	-12	6	-6	-19	-8
Cc1cc(C(=O)COC(=O)c2cc(O)c3ccccc3c2O)c(C)n1CC1CCCO1 (configuration not stated)	-6	8	8	79*	-16	-21
CN(C)S(=O)(=O)N1CCN(C(=O)c2ccccc2Cl)CC1	13	10	0	-9	14	-3
O=C(O)CNC(=S)N(Cc1ccccc1)Cc1ccccc1F	11	2	8	2	-33	5
O=C(NC(=S)Nc1ccc(S(=O)(=O)NC2CCCCC2)cc1)c1cccs1	16	12	9	53*	17	4
Cc1ccc(N=Nc2ccc3ccccc3c2O)cc1	-7	4	-63*	95*	78*	6
COc1ccc(N=Cc2ccc[nH]2)cc1	-20	-10	6	87*	63*	-5
CCC(=O)NC(c1ccc(Cl)cc1Cl)c1ccc2cccnc2c1O (configuration not stated)	-21	-44	-8	-29	-17	50
